Assay [1] in a line: qHTS assay for small molecule disruptors of the mitochondrial membrane potential - 1 hr assay (AID 651754; calls by dose curve; note: nearly all actives have a fitted effect of over 35% in size; note: potency is the fitted concentration of half-maximal effect). The gist of the method:
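Mitochondrial potential in living HepG2 cells after 1 hr compound treatment at 37C was read with Mito-MPS dye added for a further 30 min. Red aggregate and green monomer fluorescence were measured; loss of potential leaves dye as cytoplasmic monomers.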
For orientation: Quantitative high-throughput screening tests each substance at several concentrations.

Assay [2] is described as follows: qHTS assay for small molecule disruptors of the mitochondrial membrane potential - 5 hr assay (AID 651755; calls by dose curve; note: % is set by controls: 0 for no effect and ±100 for the full control effect; nearly all actives have a fitted effect of over 40% in size). Put shortly: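 Read-out: ratiometric Mito-MPS fluorescence, green monomer (ex 490/em 535) vs red mitochondrial aggregate (ex 540/em 590). HepG2 cells treated 5 hr at 37C before 30 min dye loading.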
Assay [3] has as its target Peroxisome proliferator-activated receptor alpha (Homo sapiens) (UniProt Q07869). Kind of assay: qHTS assay for small molecule agonists of the peroxisome proliferator-activated receptor alpha (PPARalpha) signaling pathway (AID 651778). Note: % of control where 0% means no effect. The conditions noted are these: PathHunter PPARalpha complementation, chemiluminescence, 6 h; stronger effect = higher value. The gist of the method: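 Enzyme-fragment complementation assay in which ligand-bound PPARalpha translocates and forms an active enzyme that generates chemiluminescence. Cells were plated overnight, exposed to compound for 6 hr at 37 C, and then given detection reagent for 60 min at room temperature.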

Assay [4] concerns the target Nuclear receptor ROR-gamma (Homo sapiens) (UniProt P51449). Description: qHTS assay for small molecule antagonists of the retinoid-related orphan receptor gamma (ROR-gamma) signaling pathway (AID 651802).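 Note: CHO cells with doxycycline-induced ROR-gamma expression; luciferase reporter luminescence driven by ROR response element; series mostly up to about 92 µM; % is set by controls: 0 for no effect and ±100 for the full control effect; nearly all actives have a fitted effect of over 60% in size.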 Put shortly:
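Luminescence (One-Glo, 30 min RT) measured 16 h after compound addition and doxycycline induction at 37C. Reporter: RORE-luciferase under TET-inducible ROR-gamma in CHO cells.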

Assay [5] in a line: qHTS assay for small molecule agonists of the antioxidant response element (ARE) signaling pathway measured by Nrf2-dependant transcriptional activity (AID 720636; active = well fitted curve in the direction sought with a large enough effect in the repeat runs; an effect the other way counts as inactive or inconclusive;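 note: HepG2 cells with an ARE-driven luciferase reporter; % of control where 0% means no effect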). The gist of the method: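 Nrf2-dependent transcription is measured in ARE-luc HepG2 cells: compound is applied for 16 hr at 37 C after a 6 hr attachment period, and luciferase activity is quantified by luminescence using ONE-Glo.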

The nature of assay [6]: qHTS assay for small molecule agonists of the antioxidant response element (ARE) signaling pathway measured by Nrf2-dependant transcriptional activity - cell viability counter screen (AID 720653; active = well fitted curve in the direction sought with a large enough effect in the repeat runs; an effect the other way counts as inactive or inconclusive; note: % is set by controls: 0 for no effect and ±100 for the full control effect). The conditions noted are these: ARE-bla HepG2 viability, CellTiter-Glo ATP luminescence, 16 h; stronger effect = lower value. Put shortly: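 ARE-bla HepG2 cells treated with compounds for 16 h at 37C; this counter screen measures viability as intracellular ATP by CellTiter-Glo luminescence after 30 min at room temperature.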

The nature of assay [7]: qHTS assay for cell viability of HEK293 cells (AID 743288). Note: % is set by controls: 0 for no effect and ±100 for the full control effect; nearly all actives have a fitted effect of over 50% in size. To be noted: ATP luminescence (CellTiter-Glo), 18 h, stronger effect = lower value. Put shortly: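 Viable-cell counts were inferred from luciferase-based ATP content in HEK293 cells seeded at 2,000/well, pre-incubated ≥5 h, then dosed with DMSO-solubilised compounds for 18 h at 37 C.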
The nature of assay [8]: qHTS assay for cell viability of the p53RE-bla HCT-116 cell line (AID 743292). Note: nearly all actives have a fitted effect of over 55% in size. Note: potency is the fitted concentration of half-maximal effect. The gist of the method:
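ATP-based luminescence, 16 h compound exposure at 37 C, p53RE-bla HCT-116 cells at 4,000/well.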

The target of assay [9] is Nuclear receptor subfamily 1 group I member 2 (Rattus norvegicus) (UniProt Q9R1A7). Description: qHTS assay for small molecule activators of the rat pregnane X receptor (rPXR) signaling pathway (AID 651751; call rule not given here; note: 0% is about no effect). To be noted: rPXR reporter cells, luciferase (One-Glo), 24 h.
Nuclear receptor subfamily 1 group I member 2 (Rattus norvegicus), sequence (Q9R1A7 whole entry, looked up): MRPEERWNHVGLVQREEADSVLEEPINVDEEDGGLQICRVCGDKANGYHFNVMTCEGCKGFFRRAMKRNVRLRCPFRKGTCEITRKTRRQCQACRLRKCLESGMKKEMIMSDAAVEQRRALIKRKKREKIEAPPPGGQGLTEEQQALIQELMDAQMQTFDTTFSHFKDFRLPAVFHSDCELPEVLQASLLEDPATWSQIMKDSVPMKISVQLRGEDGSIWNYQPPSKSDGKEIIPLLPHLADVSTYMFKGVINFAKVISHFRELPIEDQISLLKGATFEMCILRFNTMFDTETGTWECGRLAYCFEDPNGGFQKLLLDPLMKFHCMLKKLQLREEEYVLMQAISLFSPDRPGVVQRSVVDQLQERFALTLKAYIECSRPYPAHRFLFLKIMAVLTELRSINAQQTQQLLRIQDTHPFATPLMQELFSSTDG
Assay [10] in a line: qHTS assay for small molecule activators of the human pregnane X receptor (PXR) signaling pathway (AID 720659; call rule not given here; note: 0% is about no effect).
Assay [11] deals with Tumor necrosis factor (Homo sapiens) (UniProt P01375). Description: qHTS assay to identify small molecules that stimulate Tumor Necrosis Factor-alpha (TNF-alpha) secretion (AID 651757; active = well fitted curve in the direction sought with a large enough effect in the signal ratio; the % refers to the signal ratio; note: 0% is about no effect). The gist of the method: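 Secreted TNF-alpha quantified by TR-FRET sandwich of two labeled anti-TNF-alpha antibodies, incubated 3 hr at room temperature. Preceded by 17 hr, 37 C compound treatment of THP-1 cells at 3000 cells/well.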
Tumor necrosis factor (Homo sapiens), sequence (P01375 whole entry, looked up): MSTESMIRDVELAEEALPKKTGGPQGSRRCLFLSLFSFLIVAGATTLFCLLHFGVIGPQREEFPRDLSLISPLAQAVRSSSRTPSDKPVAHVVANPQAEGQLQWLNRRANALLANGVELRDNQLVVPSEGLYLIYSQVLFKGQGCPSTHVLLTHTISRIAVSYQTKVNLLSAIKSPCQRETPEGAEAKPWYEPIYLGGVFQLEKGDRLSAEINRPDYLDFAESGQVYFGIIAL

A short description of assay [12]: qHTS assay for environmental chemicals that activate the Aryl hydrocarbon Receptor (AhR) signaling pathway (AID 651777). Note: % of control where 0% means no effect; nearly all actives have a fitted effect of over 15% in size. The conditions noted are these: 1A2-DRE human hepatoma cells, luciferase, 24 h; activation: stronger effect = higher value. The gist of the method: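 Reporter gene assay: hepatoma cells with DRE/CYP1A2-luciferase, 24 hr compound incubation at 37 C, 5% CO2, luminescence after One-Glo (30 min, RT).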

Assay [13] is described as follows: qHTS assay for small molecule antagonists of the retinoid-related orphan receptor gamma (ROR-gamma) signaling pathway - cell viability counter screen (AID 720652; active = well fitted curve in the direction sought with a large enough effect in the repeat runs; an effect the other way counts as inactive or inconclusive;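 note: compound exposure lasted 16 hr before ATP read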; note: potency is the fitted concentration of half-maximal effect). Put shortly:
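Cytotoxicity counter screen: intracellular ATP (CellTiter-Glo luminescence) measured in the doxycycline-induced CHO RORE-luciferase reporter line after 16 hr compound exposure at 37 C, 5% CO2.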

A short description of assay [14]: qHTS assay to identify small molecules that stimulate interleukin-8 (IL-8) secretion (AID 651758; active = well fitted activation curve with a large enough effect in the signal ratio; the % refers to the signal ratio; note: potency is the fitted concentration of half-maximal effect; for activation: 0% is about no effect). Put shortly:
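Compounds are added to THP-1 cells (2000 per well) and left 16 hrs at 37 C. A labeled anti-IL-8 antibody pair is then added, and IL-8 secretion is measured by time-resolved FRET after 1-3 hrs at room temperature.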

Several values for one entry are separate records, joined by “and”; a condition that tells them apart may be missing. Equal entries are not always repeated. A number with no mark means an inactive call. Records with an inconclusive call do not appear. Activity calls are given as the source filed them. Unless noted, calls come from the whole dose curve; as a rule, active = well fitted curve in the direction sought with a large enough effect; inconclusive = small, poorly fitted or top-dose-only effect, or another doubt; inactive = no such curve, though single readings can be large; an effect the other way counts as inactive or inconclusive.

Nuclear receptor ROR-gamma (Homo sapiens), sequence (P51449 whole entry, looked up): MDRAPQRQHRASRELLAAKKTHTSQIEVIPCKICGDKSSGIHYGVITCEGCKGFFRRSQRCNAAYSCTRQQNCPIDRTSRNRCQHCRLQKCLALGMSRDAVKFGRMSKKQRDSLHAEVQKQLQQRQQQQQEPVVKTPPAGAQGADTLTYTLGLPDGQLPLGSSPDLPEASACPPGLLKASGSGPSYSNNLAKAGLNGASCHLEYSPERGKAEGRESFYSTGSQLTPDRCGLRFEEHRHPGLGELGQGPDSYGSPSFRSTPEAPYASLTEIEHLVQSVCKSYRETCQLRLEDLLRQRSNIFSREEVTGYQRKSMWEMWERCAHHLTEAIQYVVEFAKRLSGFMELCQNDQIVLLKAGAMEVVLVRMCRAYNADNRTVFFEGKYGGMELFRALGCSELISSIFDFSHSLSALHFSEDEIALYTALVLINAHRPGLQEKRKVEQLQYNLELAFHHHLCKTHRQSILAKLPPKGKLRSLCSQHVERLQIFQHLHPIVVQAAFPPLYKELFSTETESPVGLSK
Peroxisome proliferator-activated receptor alpha (Homo sapiens), sequence (Q07869 whole entry, looked up, the tested form may be a part): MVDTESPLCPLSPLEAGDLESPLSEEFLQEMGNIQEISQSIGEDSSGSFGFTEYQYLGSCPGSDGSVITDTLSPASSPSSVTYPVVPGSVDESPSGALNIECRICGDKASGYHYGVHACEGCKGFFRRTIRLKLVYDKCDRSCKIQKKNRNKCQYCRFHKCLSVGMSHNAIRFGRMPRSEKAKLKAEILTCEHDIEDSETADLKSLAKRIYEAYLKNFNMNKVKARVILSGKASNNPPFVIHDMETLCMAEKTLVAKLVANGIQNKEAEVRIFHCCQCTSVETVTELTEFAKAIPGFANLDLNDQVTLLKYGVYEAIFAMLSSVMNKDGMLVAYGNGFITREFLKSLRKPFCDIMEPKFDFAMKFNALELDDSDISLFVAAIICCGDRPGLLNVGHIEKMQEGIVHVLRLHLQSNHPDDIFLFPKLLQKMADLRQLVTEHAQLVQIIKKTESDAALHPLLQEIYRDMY

Turning to `C[C@@H]1O[C@@H](O[C@@H]2[C@@H](O)[C@H](OCCc3ccc(O)c(O)c3)O[C@H](CO[C@@H]3O[C@H](CO)[C@@H](O)[C@H](O)[C@H]3O)[C@H]2OC(=O)/C=C/c2ccc(O)c(O)c2)[C@H](O)[C@H](O)[C@H]1O`, the Potency entry in assay [1], in assay [2], in assay [4] and in [8] was “inactive” throughout. Besides, the max response is 0.275% in assay [3], -6.98% in [6], -6.2% in [7] and 1.79% in assay [9]. Further, the result in [5] and in assay [10] was inactive.
Consider `Nc1cc([N+](=O)[O-])ccc1C(=O)O`, for which the Potency entry in assay [2], in assay [11], in assay [4], in assay [13] and in assay [8] was “inactive” in each case. Besides, in assay [12], the activation was 3.7% and 3.8%. Besides, the max response in [3] is -7.92% and -2.55%; in assay [6] it was -7.64% and 3.66%; in assay [7] it was -6.72% and -9.32%; in [9], -5.92% and 1.25%. Further, the compound was classed as inactive in assay [5] and in [10].
With `Clc1ccc(Cl)c(Cl)c1Cl`, the Potency entry in assay [11], in assay [4], in [13] and in assay [8] was “inactive” in each case. Further, in [12], the activation was 0.208% and -1.37%. Further, the max response in assay [3] is -7.17% and 0.0854%; in assay [6], 13.5% and -3.85%; in assay [7], 5.4% and -1.16%; in assay [9] it was -5.98% and -1.32%. Besides, the result in assay [5] and in assay [10] was inactive.
`C1CCOC1`: the Potency result in assay [11] and in [13] was “inactive” in each case. Besides, the activation in assay [12] is 0.0348%. The max response in [3] is -1.78%; in assay [6] it was 5.55%; in assay [9], 2.84%. The result in assay [5] and in assay [10] was inactive.
`CCOc1cc(OCC)c(C(C)=O)cc1OCC`: the Potency entry in [1], in assay [2], in [11], in [14], in assay [4] and in assay [13] was “inactive” in each case. The Potency entry in assay [8] is “inactive”. The activation in [12] is 3.71%. The results for the max response in assay [3], in assay [6] and in [7] were 0.501%, 3.21% and 0.327%, respectively. For the same compound, the outcome in [5] was inactive.
Regarding `O=c1[nH][nH]c(=O)c2cc([N+](=O)[O-])ccc12`, the Potency entry in assay [11], in assay [4], in assay [13] and in assay [8] was “inactive” each time. Moreover, the activation in assay [12] was 1.03%. Further, the max response in assay [3] was -4.9%; in assay [6], 5.62%; in [7], -7.38%; in assay [9], -1.39%. In addition, the call in [5] and in [10] was inactive.
For `CC(N)CN` (centres undefined), the Potency result in assay [11], in assay [14] and in assay [8] was “inactive” in each case. In [12], the activation is -0.27%. The max response in assay [3] is -3.51%; in assay [6], 0.44%; in assay [9] it was 5.77%. For the same compound, the call in [5] and in assay [10] was inactive.
Regarding `C=C(C)C1CC=C(C)C(OC(C)=O)C1` (centres undefined), the Potency result in assay [1], in assay [2], in assay [11], in [14], in [4] and in assay [8] was “inactive” throughout. Further, the activation in assay [12] was 0.261%. In addition, the max response is -3.58% in assay [3], 1.71% in assay [6] and 1.89% in assay [7]. Besides, the result in assay [5] and in assay [10] was inactive.
Regarding `O=[N+]([O-])c1ccc2nc[nH]c2c1`, the Potency result in assay [14] and in assay [4] was “inactive” in each case. For the same compound, the max response is -4.28% in assay [3], -5.47% in [6], 3.84% in assay [7] and -0.905% in assay [9]. Moreover, the compound was called inactive in [5] and in assay [10].
Consider `CC1=C(/C=C/C(C)=C/C=C/C(C)=C\C=O)C(C)(C)CCC1`, for which the Potency result in assay [1], in [2] and in [11] was “inactive” throughout. In addition, the Potency is 0.422 µM (active) in assay [14], 26.6 µM (active) in assay [13] and 44.7 µM (active) in [8]. Further, in assay [12], the activation is 6.53%. The max response in assay [3] was 1.33%; in assay [7], -22%.
Take `Clc1cc(Cl)cc(Cl)c1`: the Potency entry in assay [1], in assay [2], in assay [14], in assay [13] and in [8] was “inactive” in each case. The activation in assay [12] is 2.15%. Also, the max response in assay [3] was 0.786%; in [6], -5.36%; in assay [7] it was -3.91%. Also, the result in assay [5] and in assay [10] was inactive.
With `COc1ccc(N)c(OC)c1`, the Potency in assay [1] is 37.6 µM (active). For the same compound, the activation in [12] is 3.03%. Further, the max response in assay [3] is 4.7%; in [6] it was 4.1%; in [7] it was 1.67%. Besides, the Potency entry in assay [4], in assay [13] and in assay [8] was “inactive” in each case. The outcome in assay [5] was inactive.
In the case of `O=C(O)CN(CC(=O)O)CC(=O)O`, the Potency result in assay [11], in assay [4], in assay [13] and in [8] was “inactive” each time. The max response in [3] was 0.802% and -1.95% and -0.798%; in assay [6], -26.1% and -5.78% and 9.03%; in assay [7], 8.87% and -10.3% and 10.6%. Besides, the compound was classed as inactive in assay [5] and in assay [10].
Regarding `Cc1c(N)cccc1N`, the activation in assay [12] is 6.39%. For the same compound, the max response is 0.845% in assay [3], 1.04% in assay [6], 6.3% in [7] and 3.73% in assay [9]. The compound was classed as inactive in [5] and in [10]. Further, the Potency entry in [13] and in assay [8] was “inactive” throughout.
Turning to `Cc1cscn1`, the activation in assay [12] was 1.08%. Moreover, the max response in assay [3] is -1.32%; in [6], 0.707%; in assay [7], -3.62%; in assay [9], 0.103%. Besides, the result in assay [5] and in assay [10] was inactive. The Potency entry in assay [13] and in [8] was “inactive” throughout.
For `Nc1cccc2c(=O)[nH][nH]c(=O)c12`, the Potency entry in [1], in assay [2], in assay [4], in [13] and in assay [8] was “inactive” throughout. In addition, in assay [12], the activation is 0.365%. The figures for the max response in assay [3], in assay [6] and in assay [7] were 0.513%, 4.98% and 0.895%, respectively. The result in assay [5] was inactive.
Take `Nc1ccc(Cl)cc1[N+](=O)[O-]`: the Potency result in [11] and in assay [8] was “inactive” in each case. The activation in [12] was 1.69%. Moreover, the max response in assay [3] was -2.8%; in assay [6] it was 0.225%; in [7] it was -4.72%; in assay [9] it was 1.08%. In addition, the compound was called inactive in assay [5] and in assay [10].
Turning to `CC(=C/C=C/C(C)=C/C=C/C=C(C)/C=C/C=C(C)/C=C/C(=O)O)/C=C/C(=O)O`, the activation in [12] was 2.66%. For the same compound, the max response is 2.34% in assay [3], -9.67% in [6], -2.36% in assay [7] and 9.17% in assay [9]. In addition, the Potency entry in [4], in [13] and in [8] was “inactive” throughout. Also, the compound was called inactive in [5] and in assay [10].
As to `CCC(C)O` (centres undefined), the Potency entry in assay [1], in assay [2], in assay [11], in [14], in assay [4] and in assay [13] was “inactive” each time. In addition, the Potency result in [8] was “inactive”. For the same compound, the values for the max response in [3], in assay [6] and in assay [7] were 0.282%, -9.02% and 5.18%, respectively. Besides, in assay [5], the compound was classed as inactive.

(Values after PubChem BioAssay (NCATS).)
